PubChem BioAssay (Tox21)
Inconclusive results are not listed. Activity calls are given as the source filed them. Unless noted, the call rests on the fitted dose curve; in most records, active means well fitted curve in the direction sought with a large enough effect in the repeat runs; inconclusive means weak or mixed curves; inactive means no such curve, though single readings can be large; an effect the other way counts as inactive or inconclusive.

Tests used:
[1] = qHTS assay to identify small molecule antagonists of the thyroid receptor (TR) signaling pathway - cell viability counter screen (AID 743064); further: nearly all actives have a fitted effect of over 50% in size
Outline: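 GH3.TRE-Luc cells, 4 h pre-plating; cpd + T3 1 nM final; 37 °C 23.5 h; CellTiter-Fluor 30 min; fluorescence read.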

[2] = qHTS assay to identify small molecule antagonists of the thyroid receptor (TR) signaling pathway (AID 743065); further: nearly all actives have a fitted effect of over 55% in size
Outline: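 Antagonism measured as loss of luciferase signal in GH3 cells stably carrying a TRE-luciferase reporter, co-treated with compound and T3 (1 nM final) for 23.5 h at 37 C. Viability was read in the same well by CellTiter-Fluor.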

[3] = test system: thyroid hormone receptor (rat, GH3 cells); experiment: qHTS assay to identify small molecule agonists of the thyroid receptor (TR) signaling pathway (AID 743066; calls by dose curve)
[4] = molecular target: Estrogen receptor (Homo sapiens) (UniProt P03372); experiment: qHTS assay to identify small molecule antagonists of the estrogen receptor alpha (ER-alpha) signaling pathway (AID 743069; active means well fitted curve in the direction sought with a large enough effect in the signal ratio in the repeat runs, not every such curve was filed as active; the % refers to the signal ratio)
Outline: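 ER-alpha-UAS-bla GripTite HEK293 line; 2% charcoal-stripped FBS overnight; plated, 4 hr 37C/5% CO2; cpd in DMSO + 17beta-estradiol, 18 hr 37C; LiveBLAzer B/G FRET substrate 2 hr RT; fluorescence intensity.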

[5] = qHTS assay to identify small molecule antagonists of the estrogen receptor alpha (ER-alpha) signaling pathway - cell viability counter screen (AID 743074; calls by dose curve;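 further: HEK293 cells carrying ER-alpha-UAS-bla reporter stimulated with 17beta-estradiol; nearly all actives have a fitted effect of over 45% in size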)
[6] = molecular target: Estrogen receptor (Homo sapiens) (UniProt P03372); experiment: qHTS assay to identify small molecule agonists of the estrogen receptor alpha (ER-alpha) signaling pathway (AID 743075; calls by dose curve;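 further: HEK293 GripTite cells with ER-alpha and UAS-driven beta-lactamase reporter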)
[7] = molecular target: Estrogen receptor (Homo sapiens) (UniProt P03372); experiment: qHTS assay to identify small molecule agonists of the estrogen receptor alpha (ER-alpha) signaling pathway using the BG1 cell line (AID 743079); details: BG1Luc4E2 cells, ERE-luciferase agonist, 22 h; activation: at 70.3 µM (top of the series); further: nearly all actives have a fitted effect of over 20% in size
[8] = qHTS assay to identify small molecule antagonists of the estrogen receptor alpha (ER-alpha) signaling pathway using the BG1 cell line (AID 743080; calls by dose curve;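 further: BG1 cells stimulated with 17beta-estradiol alongside compound; nearly all actives have a fitted effect of over 25% in size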)
Outline: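 Luciferase inhibition measured with ONE-Glo after 30 min at RT in BG1Luc4E2 cells given test compounds and 17beta-estradiol for 21.5 h at 37 C; CellTiter-Fluor viability read in the same wells beforehand.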

[9] = qHTS assay to identify small molecule antagonists of the estrogen receptor alpha (ER-alpha) signaling pathway using the BG1 cell line - cell viability counter screen (AID 743081);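 further: compound given together with 17beta-estradiol as the ER stimulus; nearly all actives have a fitted effect of over 45% in size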
Aromatase (Homo sapiens) = Aromatase (Homo sapiens) (UniProt P11511); experiment: qHTS assay to identify aromatase inhibitors (AID 743083); further: nearly all actives have a fitted effect of over 55% in size
[10] = qHTS assay to identify aromatase inhibitors - cell viability counter screen (AID 743084);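 further: cells stimulated with testosterone during compound exposure; nearly all actives have a fitted effect of over 55% in size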
[11] = molecular target: Aryl hydrocarbon receptor (Homo sapiens) (UniProt P35869); experiment: qHTS assay to identify small molecule that activate the aryl hydrocarbon receptor (AhR) signaling pathway (AID 743085);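 further: HG2L7.5c1 human HepG2 liver cells with stably integrated DRE-driven firefly reporter; nearly all actives have a fitted effect of over 15% in size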
Outline: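 Luminescence read-out: ONE-Glo reagent, 30 min at room temperature, in HG2L7.5c1 HepG2 reporter cells treated 24 h at 37C. Viability was measured beforehand by CellTiter-Fluor fluorescence after 30 min at 37C.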

[12] = qHTS assay to identify small molecule that activate the aryl hydrocarbon receptor (AhR) signaling pathway - cell viability counter screen (AID 743086);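 further: HepG2 liver cells carrying the AhR DRE luciferase reporter; nearly all actives have a fitted effect of over 45% in size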
Outline: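 Cytotoxicity counter screen: CellTiter-Fluor signal (30 min, 37 C) in 4000 HepG2 cells/well carrying the DRE-luciferase reporter, following 24 h compound exposure at 37 C.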

[13] = qHTS assay to identify small molecule antagonists of the peroxisome proliferator-activated receptor gamma (PPARg) signaling pathway - cell viability counter screen (AID 743194); details: Potency: co-treated with 50 nM rosiglitazone unless noted; further: nearly all actives have a fitted effect of over 55% in size
Outline: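 Viability was measured as CellTiter-Glo luminescence in GeneBLAzer PPARg UAS-bla HEK293H cells. These cells had been exposed 17 h at 37 C to compounds together with rosiglitazone at 50 nM final, with the beta-lactamase readout taken in the same wells.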

[14] = qHTS assay for small molecule agonists of the antioxidant response element (ARE) signaling pathway (AID 743202; active means well fitted activation curve with a large enough effect in the signal ratio in the repeat runs, not every such curve was filed as active; the % refers to the signal ratio)
Outline: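 Quantitative high-throughput format in HepG2 cells bearing an integrated ARE-beta-lactamase reporter. Compound exposure lasted 16 h at 37 C, and fluorescence was read 2 h after adding LiveBLAzer B/G substrate at room temperature.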

[15] = qHTS assay for small molecule activators of the heat shock response signaling pathway - cell viability counter screen (AID 743209); further: nearly all actives have a fitted effect of over 50% in size
Outline: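 Readout: CellTiter-Glo luminescence, 30 min at room temperature. System: HSE-bla HeLa cells, 1500/well, plated overnight. Treatment: compounds in DMSO, 5 h at 37 C.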

[16] = molecular target: Peroxisome proliferator-activated receptor gamma (Homo sapiens) (UniProt P37231); experiment: qHTS assay to identify small molecule agonists of the peroxisome proliferator-activated receptor gamma (PPARg) signaling pathway (AID 743094; active means well fitted activation curve with a large enough effect in the signal ratio in the repeat runs, not every such curve was filed as active; the % refers to the signal ratio)
Outline: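 Compounds dissolved in DMSO were added to PPARg UAS-bla HEK293H cells for 17 h at 37C, and reporter expression was quantified by fluorescence intensity after 1 h with LiveBLAzer B/G FRET substrate.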

[17] = molecular target: Peroxisome proliferator-activated receptor gamma (Homo sapiens) (UniProt P37231); experiment: qHTS assay to identify small molecule antagonists of the peroxisome proliferator-activated receptor gamma (PPARg) signaling pathway (AID 743191; calls by dose curve; further: nearly all actives have a fitted effect of over 30% in size)
Outline: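 Beta-lactamase reporter under UAS control in HEK293H PPARg-bla cells; compound treatment 17 h at 37C. Read-out: fluorescence intensity after 1 h room-temperature incubation with LiveBLAzer B/G FRET substrate.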

[18] = qHTS assay for small molecule agonists of the antioxidant response element (ARE) signaling pathway - cell viability counter screen (AID 743203; calls by dose curve; further: nearly all actives have a fitted effect of over 55% in size)
Outline: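 Following 16 hrs of compound treatment at 37C, HepG2 cells with an ARE-controlled beta-lactamase gene were lysed with CellTiter-Glo. Luminescence was read after 30 min at room temperature.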

[19] = qHTS assay for small molecule activators of the heat shock response signaling pathway (AID 743210; active means well fitted activation curve with a large enough effect in the signal ratio in the repeat runs, with a control signal flat, not every such curve was filed as active; the % refers to the signal ratio;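 further: HeLa cells with beta-lactamase reporter driven by heat shock elements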)
Outline: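 HeLa HSE-bla cells, overnight plating; cpd in DMSO 5 h, 37 C; LiveBLAzer B/G FRET substrate 2.5 h RT; fluorescence intensity read.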

Measured: Potency

Sequence of Peroxisome proliferator-activated receptor gamma (Homo sapiens) (P37231 whole entry, looked up): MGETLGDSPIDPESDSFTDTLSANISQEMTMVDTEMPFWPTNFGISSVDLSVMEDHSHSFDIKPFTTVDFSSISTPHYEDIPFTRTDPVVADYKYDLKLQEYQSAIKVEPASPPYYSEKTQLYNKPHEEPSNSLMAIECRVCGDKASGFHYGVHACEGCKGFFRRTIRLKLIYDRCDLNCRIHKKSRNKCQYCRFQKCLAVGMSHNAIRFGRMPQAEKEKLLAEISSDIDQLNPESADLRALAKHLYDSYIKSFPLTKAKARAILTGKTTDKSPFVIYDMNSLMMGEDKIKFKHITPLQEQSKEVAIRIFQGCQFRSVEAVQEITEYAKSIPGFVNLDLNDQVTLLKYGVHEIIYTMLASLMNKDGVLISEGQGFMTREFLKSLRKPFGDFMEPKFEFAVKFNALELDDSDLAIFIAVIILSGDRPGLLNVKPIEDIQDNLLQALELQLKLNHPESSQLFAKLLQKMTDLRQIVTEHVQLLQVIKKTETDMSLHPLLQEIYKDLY
Sequence of Estrogen receptor (Homo sapiens) (P03372 whole entry, looked up): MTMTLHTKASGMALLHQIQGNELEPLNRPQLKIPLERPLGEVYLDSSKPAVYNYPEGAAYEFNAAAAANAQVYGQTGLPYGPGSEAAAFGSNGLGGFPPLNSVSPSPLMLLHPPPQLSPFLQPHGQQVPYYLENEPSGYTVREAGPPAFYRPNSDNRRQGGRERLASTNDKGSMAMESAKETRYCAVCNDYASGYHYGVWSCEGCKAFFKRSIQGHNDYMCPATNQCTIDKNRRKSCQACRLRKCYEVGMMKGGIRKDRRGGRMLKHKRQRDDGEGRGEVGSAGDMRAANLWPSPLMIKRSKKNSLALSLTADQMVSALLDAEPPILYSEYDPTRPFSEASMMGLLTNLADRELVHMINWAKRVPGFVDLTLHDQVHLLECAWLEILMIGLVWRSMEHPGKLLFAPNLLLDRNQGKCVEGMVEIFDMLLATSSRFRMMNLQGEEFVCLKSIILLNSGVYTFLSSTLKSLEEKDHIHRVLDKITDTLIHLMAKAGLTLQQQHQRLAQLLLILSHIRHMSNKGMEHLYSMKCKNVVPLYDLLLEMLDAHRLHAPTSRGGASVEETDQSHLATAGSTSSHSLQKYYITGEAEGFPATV
Sequence of Aromatase (Homo sapiens) (P11511 whole entry, looked up): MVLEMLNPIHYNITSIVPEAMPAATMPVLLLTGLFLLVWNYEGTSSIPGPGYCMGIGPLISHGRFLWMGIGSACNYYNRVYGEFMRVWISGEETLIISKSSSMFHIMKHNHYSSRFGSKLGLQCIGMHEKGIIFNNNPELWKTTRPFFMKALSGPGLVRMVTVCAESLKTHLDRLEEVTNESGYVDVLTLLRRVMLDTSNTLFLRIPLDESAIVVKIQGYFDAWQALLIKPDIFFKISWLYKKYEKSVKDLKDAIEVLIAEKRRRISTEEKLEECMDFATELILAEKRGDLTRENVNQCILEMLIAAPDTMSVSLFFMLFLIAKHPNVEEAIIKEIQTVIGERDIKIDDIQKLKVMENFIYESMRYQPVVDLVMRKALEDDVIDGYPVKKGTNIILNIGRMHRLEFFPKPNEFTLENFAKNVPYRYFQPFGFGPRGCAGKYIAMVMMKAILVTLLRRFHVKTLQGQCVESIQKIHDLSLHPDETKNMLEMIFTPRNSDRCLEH
Sequence of Aryl hydrocarbon receptor (Homo sapiens) (P35869 whole entry, looked up): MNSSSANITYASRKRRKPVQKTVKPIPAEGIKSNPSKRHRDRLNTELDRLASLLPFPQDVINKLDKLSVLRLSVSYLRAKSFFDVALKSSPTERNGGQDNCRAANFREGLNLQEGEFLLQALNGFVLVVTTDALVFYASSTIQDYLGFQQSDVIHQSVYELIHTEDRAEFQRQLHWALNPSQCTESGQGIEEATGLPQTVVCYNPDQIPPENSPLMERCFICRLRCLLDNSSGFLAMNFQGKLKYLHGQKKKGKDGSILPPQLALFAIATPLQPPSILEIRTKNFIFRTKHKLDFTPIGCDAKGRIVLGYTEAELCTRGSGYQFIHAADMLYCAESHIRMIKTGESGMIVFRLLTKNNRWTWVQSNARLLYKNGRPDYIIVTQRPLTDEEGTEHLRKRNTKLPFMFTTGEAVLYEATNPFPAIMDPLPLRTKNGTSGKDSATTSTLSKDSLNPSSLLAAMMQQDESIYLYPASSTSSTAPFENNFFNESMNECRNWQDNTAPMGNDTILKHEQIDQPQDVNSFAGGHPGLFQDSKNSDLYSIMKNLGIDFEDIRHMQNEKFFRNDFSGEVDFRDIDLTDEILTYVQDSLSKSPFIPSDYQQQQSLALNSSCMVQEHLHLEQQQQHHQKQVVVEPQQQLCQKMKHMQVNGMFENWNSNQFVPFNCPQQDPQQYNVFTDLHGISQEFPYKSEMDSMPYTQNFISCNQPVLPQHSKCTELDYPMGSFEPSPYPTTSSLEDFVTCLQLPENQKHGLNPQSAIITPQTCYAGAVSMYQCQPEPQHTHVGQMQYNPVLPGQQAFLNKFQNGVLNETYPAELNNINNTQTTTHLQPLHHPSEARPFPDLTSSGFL

CCCCN(CCCC)C(=S)S
inactive: [1] | [2] | [3] | [4] | [5] | [6] | [7] | [8] | [9] | Aromatase (Homo sapiens) | [10] | [11] | [12] | [13] | [14] | [15]

[O]=[Cr][O][Cr]=[O]
inactive: [1] | [2] | [3] | [4] | [5] | [6] | [7] | [8] | [9] | Aromatase (Homo sapiens) | [10] | [11] | [12] | [16] | [17] | [13] | [14] | [18] | [15] | [19]

CCNc1nc(NC(C)C(C)C)nc(SC)n1 (centres undefined)
inactive: [1] | [2] | [3] | [4] | [5] | [6] | [7] | [8] | [9] | Aromatase (Homo sapiens) | [10] | [11] | [12] | [14] | [15] | [19]

CC(C)Br
inactive: [1] | [2] | [3] | [4] | [5] | [6] | [7] | [8] | [9] | Aromatase (Homo sapiens) | [10] | [11] | [12] | [16] | [13] | [14] | [18] | [15] | [19]

OCC(Br)CBr (centres undefined)
inactive: [1] | [2] | [3] | [4] | [5] | [6] | [7] | [8] | [9] | Aromatase (Homo sapiens) | [10] | [11] | [12] | [16] | [17] | [13] | [14] | [18] | [15]

CCOC(=O)Cc1ccccc1
inactive: [1] | [2] | [3] | [4] | [5] | [6] | [7] | [8] | [9] | Aromatase (Homo sapiens) | [10] | [11] | [12] | [16] | [14] | [18] | [15]

O=[N+]([O-])c1ccc(CCl)cc1
inactive: [1] | [2] | [3] | [4] | [5] | [6] | [7] | [9] | Aromatase (Homo sapiens) | [10] | [11] | [12] | [16] | [13] | [18] | [15] | [19]
